POLI inh = qHTS for Inhibitors of Polymerase Iota; DNA polymerase iota (Homo sapiens), Q9UNA4; Pol iota fluorescent replication assay, 10 min; Potency, µM (highest dose often 115 µM), without a hit: top-dose activity, negative = inhibition, usual class: inhibitors; 390,000 tested, 1% active; AID 588590, 2011
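Pol iota at 10 nM preincubated 15 min with compounds at room temperature; reaction started with fluorescent substrate, 50 nM final. Fluorescence read kinetically at 0 and 10 min; buffer-only wells as negative control.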
FEN1 inh-1 = qHTS Assay for the Inhibitors of Human Flap endonuclease 1 (FEN1); P39748; Recombinant FEN1 flap cleavage, fluorescence, 15 min; Potency, µM (titrated, usually from 114 µM), for the others: at the top dose activity change, negative = inhibition, hits mostly inhibitors; 390,000 tested, 0.35% active; AID 588795, 2011; note: % is set by controls: 0 for no effect and ±100 for the full control effect; nearly all actives have a fitted effect of over 65% in size
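Quantitative HTS format: each compound was titrated, incubated with 10 nM nuclease for 15 min at room temperature, then challenged with flap substrate at 50 nM final. Signal change over 15 min gave concentration–effect curves.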
WRN helicase inh-1 = qHTS for Inhibitors of WRN Helicase | WRN helicase unwinding, fluorescent forked duplex, kinetic | Potency, µM (series often up to 114 µM), for the others: at the top dose activity change, negative = inhibition, hits mostly inhibitors | 360,000 tested, 0.46% active; note: % is set by controls: 0 for no effect and ±100 for the full control effect; nearly all actives have a fitted effect of over 55% in size
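WRN at 20 nM final preincubated with compound 15 min at room temperature; reaction started with 100 nM fluorophore/quencher forked duplex oligonucleotide and 2 mM ATP final. Unwinding followed kinetically by red fluorescence (ex 525, em 598 nm).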
Pol beta inh = qHTS Assay for Inhibitors of DNA Polymerase Beta; 340,000 tested, 1.3% active; Pol beta primer extension/strand displacement, fluorescence kinetic; AID 485314, 2010; Potency, µM (series often up to 114 µM), inactives show at the highest dose activity change, negative = inhibition, hits mostly inhibitors; note: % is set by controls: 0 for no effect and ±100 for the full control effect
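10 nM enzyme + cpd, 15 min RT; start with substrate 50 nM final; read 0 min and after 10 min RT. Corrected, normalized data; 4-parameter Hill curve fit.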
Pol eta inh-1 = qHTS for Inhibitors of Polymerase Eta | DNA polymerase eta (Homo sapiens), Q9Y253 | 390,000 tested, 1.2% active | recombinant Pol eta, fluorescent DNA replication assay | Potency, µM (highest dose often 114 µM), inactives show at the highest dose activity change, negative = inhibition, most hits filed as inhibitors | AID 588591, 2011; note: % is set by controls: 0 for no effect and ±100 for the full control effect
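Pol eta (10 nM) was preincubated with compounds for 15 min at room temperature, after which fluorescent replication substrate (50 nM final) was added to start the reaction. Fluorescence was read kinetically at 0 and 10 min.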
Pol kappa inh-1 = qHTS for Inhibitors of Polymerase Kappa; Potency, µM (highest dose often 107 µM), inactives show at the highest dose activity, negative = inhibition, usual class: inhibitors; purified Pol kappa, fluorescent DNA synthesis assay, 10 min; DNA polymerase kappa (Homo sapiens), Q9UBT6; 400,000 tested, 0.53% active; note: % is set by controls: 0 for no effect and ±100 for the full control effect
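Readout: fluorescence, taken kinetically at 0 and 10 min. Conditions: 10 nM Pol kappa, 15 min RT compound preincubation, 50 nM substrate final. Controls: enzyme-free buffer wells.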
TbPGK inh = qHTS for inhibitors of Phosphogylcerate Kinase: Hit Validation Screen; shares compounds with Pol kappa inh-1; TbPGK coupled GAPDH assay, Kinase-Glo luminescence; Potency, µM (top dose mostly 57.5 µM), for inactives: at the highest dose activity change, negative = inhibition, most hits filed as inhibitors; 500 tested, 79% active; AID 686980, 2013; note: % is set by controls: 0 for no effect and ±100 for the full control effect; nearly all actives have a fitted effect of over 65% in size
Target sequence (P07378 whole entry, looked up): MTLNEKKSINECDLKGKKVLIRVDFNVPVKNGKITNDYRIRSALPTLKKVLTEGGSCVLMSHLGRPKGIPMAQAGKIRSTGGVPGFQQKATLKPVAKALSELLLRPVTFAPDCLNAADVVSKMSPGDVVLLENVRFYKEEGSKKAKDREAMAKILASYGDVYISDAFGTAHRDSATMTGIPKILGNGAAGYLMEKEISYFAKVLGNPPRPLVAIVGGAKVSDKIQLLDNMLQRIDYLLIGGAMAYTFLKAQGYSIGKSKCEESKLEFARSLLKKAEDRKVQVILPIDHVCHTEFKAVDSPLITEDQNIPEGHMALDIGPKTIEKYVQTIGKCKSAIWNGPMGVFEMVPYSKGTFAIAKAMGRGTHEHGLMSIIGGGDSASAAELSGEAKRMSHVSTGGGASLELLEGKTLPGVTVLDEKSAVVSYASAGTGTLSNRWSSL
POLI cherry-pick = qHTS for Inhibitors of Polymerase Iota: Confirmatory Assay for Cherry-picked Compounds; Pol iota primer extension, TAMRA/BHQ fluorescence; shares compounds with Pol kappa inh-1; Potency, µM, usual class: inhibitors; 1,500 tested, 77% active
Pol kappa inh-2 = qHTS for Inhibitors of Polymerase Kappa: Confirmatory Assay for Cherry-picked Compounds. Potency, µM, most hits filed as inhibitors. purified Pol-kappa, fluorescent strand-displacement substrate. shares compounds with Pol eta inh-1. AID 720501, 2013. 920 tested, 76% active
Pol eta inh-2 = qHTS for Inhibitors of Polymerase Eta: Confirmatory Assay for Cherry-picked Compounds; shares compounds with Pol eta inh-1; Pol eta primer extension, TAMRA/BHQ fluorescence, 10 min; Potency, µM, most hits filed as inhibitors; 2,600 tested, 64% active; AID 720502, 2013
FEN1 inh-2 = qHTS Assay for the Inhibitors of FEN1: Confirmatory Assay for Cherry-picked Compounds; Potency, µM, most hits filed as inhibitors; 880 tested, 79% active; AID 720498, 2013; shares compounds with FEN1 inh-1; FEN1 flap cleavage, TAMRA/BHQ2 fluorogenic DNA substrate; note: nearly all actives have a fitted effect of over 60% in size
WRN helicase inh-2 = qHTS for Inhibitors of WRN Helicase: Confirmatory Assay for Cherry-picked Compounds | shares compounds with WRN helicase inh-1 | WRN helicase DNA unwinding, fluorescence kinetic | Potency, µM (top dose mostly 57.1 µM), inactives show at the highest dose activity, negative = inhibition, most hits filed as inhibitors | 610 tested, 63% active | AID 720497, 2013; note: nearly all actives have a fitted effect of over 65% in size
TO displacement = qHTS for Inhibitors of WRN Helicase: Thiazole Orange DNA Binding Counterscreen; shares compounds with WRN helicase inh-1; thiazole orange DNA binding displacement, fluorescence; Potency, µM (doses to about 57.1 µM), without a hit: at the highest dose activity change, negative = inhibition, actives largely listed as inhibitors; 610 tested, 10% active; AID 720499, 2013;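 note: drop in dye fluorescence marks compound binding to DNA; % is set by controls: 0 for no effect and ±100 for the full control effect; nearly all actives have a fitted effect of over 60% in size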
BLM counter = qHTS for Inhibitors of WRN Helicase: BLM Helicase Counterscreen for WRN Inhibitors. shares compounds with WRN helicase inh-1. Recombinant BLM helicase DNA unwinding, red fluorescence. Potency, µM (titrated, usually from 57.1 µM), without a hit: top-dose activity change, negative = inhibition, usual class: inhibitors. 610 tested, 60% active; note: nearly all actives have a fitted effect of over 60% in size
The depositor's hits bear a star; ? = inconclusive; nt = no result given; [ ] = another dose, or the depositor's remark. Only some compounds are listed: those with a hit (about 2.4% of all), similar ones and a draw of the others. Calls come from the whole dose curve; as a rule, active = well fitted curve in the direction sought with a large enough effect; inconclusive = small, poorly fitted or top-dose-only effect, or another doubt; inactive = no such curve, though single readings can be large; an effect the other way counts as inactive or inconclusive. Potency is the fitted concentration of half-maximal effect.

SMILES	POLI inh	FEN1 inh-1	WRN helicase inh-1	Pol beta inh	Pol eta inh-1	Pol kappa inh-1	POLI cherry-pick	Pol eta inh-2	WRN helicase inh-2	TO displacement	BLM counter	others
Cc1cccc(C)c1OCC(=O)N/N=C/c1cc2c(cc1[N+](=O)[O-])OCO2	0%	-1%	-10%	-1%	4%	-10%	nt	nt	nt	nt	nt
O=C(O)c1ccc(-n2cccc2/C=C2\SC(=O)N(Cc3ccc(Cl)cc3)C2=O)cc1	nt	nt	nt	nt	nt	nt	42*	15*	9.6µM*	-28%	8.6µM*	FEN1 inh-2=76*
CNC1=C(N(C(C)=O)c2ccc(Br)cc2)C(=O)c2ccccc2C1=O	?	-10%	-20%	12%	-1%	-11%	nt	nt	nt	nt	nt
CCCCNc1nc2c(S(=O)(=O)c3ccc(Br)cc3)nnn2c2ccsc12	3%	-12%	nt	30%	3%	-1%	nt	nt	nt	nt	nt
Cc1ccc(-n2ncc(C(=O)NCCCN3CCc4ccccc4C3)c2C2CCN(C(=O)OC(C)(C)C)CC2)cc1C	4%	-17%	nt	9%	-13%	-1%	nt	nt	nt	nt	nt
O=C(O)c1ccc2cccnc2n1	124%	-1%	?	3%	?	-9%	nt	nt	nt	nt	nt
O=C(O)CCCNc1cc(N2CCN(C(=O)c3ccco3)CC2)c2noc3c2c1C(=O)c1ccccc1-3	32µM*	?	45µM*	16µM*	10µM*	32µM*	27*	9.5*	14µM*	295%	19µM*	Pol kappa inh-2=?;FEN1 inh-2=27*
O=C1C=C(NCCc2cc(Br)c(O)c(Br)c2)C(=O)c2ncccc21	3.2µM*	45µM*	25µM*	nt	3.5µM*	28µM*	17*	27*	22µM*	?	19µM*	Pol kappa inh-2=24*;FEN1 inh-2=60*
CCOC(=O)c1cc2c(=O)n3ccccc3nc2n(Cc2ccco2)c1=NC(=O)c1cccc(C)c1	?	0%	nt	-13%	-3%	-27%	nt	nt	nt	nt	nt
O=C(N/N=C/c1ccncc1)c1cccc(S(=O)(=O)Nc2ccc(Cl)cc2)c1	28µM*	?	22µM*	?	50µM*	28µM*	47*	67*	14µM*	31%	12µM*	FEN1 inh-2=67*
Cc1cccc2sc(NC(=O)C3CCN(S(=O)(=O)c4cc([N+](=O)[O-])ccc4Cl)CC3)nc12	25µM*	-16%	?	?	11µM*	79µM*	?	76*	?	?	7.6µM*
CC1=C(C(=O)Nc2ccccc2)C(c2ccc[nH]2)n2ncnc2N1 (stereo not drawn)	?	?	nt	8.9µM*	nt	?	8.4*	8.5*	7.6µM*	?	1.1µM*	Pol kappa inh-2=3.4*;FEN1 inh-2=76*
O=C(CS(=O)(=O)c1ccccc1)Nc1ccc(Cl)cn1	43%	5%	7%	2%	-20%	-8%	nt	nt	nt	nt	nt
C=CCn1c(SCC(=O)NC2CCCC2)nnc1-c1cccnc1	39%	-4%	-3%	-7%	-1%	-7%	nt	nt	nt	nt	nt
C[C@@H]1NC(=O)N[C@@H]1CCCCCC(=O)O	30%	2%	?	nt	?	2%	nt	nt	?	-1%	?
C#CCOc1ccc(/C=C2/C(=O)ON=C2C)cc1Br	54%	-2%	?	?	-30%	2%	nt	nt	-20%	-7%	?
COc1cccc(NC(=O)COC(=O)c2ccc3c(c2)OCO3)c1	102%	4%	-30%	nt	-9%	-3%	nt	nt	nt	nt	nt
COc1ccc(OC)c(NC(=O)COC(=O)CCc2nc3ccccc3c(=O)[nH]2)c1	88%	6%	?	nt	-10%	-12%	nt	nt	?	-13%	?
O=S(=O)(O)c1ccc(O)c2cc(Nc3ccccc3)ccc12	?	7.9µM*	0.95µM*	nt	0.79µM*	2.8µM*	0.67*	0.76*	0.43µM*	9.6µM*	0.061µM*	TbPGK inh=0.65µM*;Pol kappa inh-2=0.53*;FEN1 inh-2=8.5*
Cc1cc(S(=O)(=O)Nc2ccc(-c3ccc(N4CCCCCC4)nn3)cc2)c(C)cc1Cl	16%	9%	nt	?	-10%	-13%[60.1 µM]	nt	nt	nt	nt	nt
CCSc1nnc(NC(=O)CSc2sc3c(O)cc(=O)[nH]c3c2C#N)s1	3.5µM*	35µM*	18µM*	35µM*	3.5µM*	20µM*	42*	24*	19µM*	?	?	Pol kappa inh-2=9.5*

Screens deposited in PubChem BioAssay by National Center for Advancing Translational Sciences (NCATS).
